How the values were obtained:
Test in all cases: PBM binding z-score (relative to random genomic background probes); higher = stronger binding; sequences stand for … in GC…GCGATTGACAGCGTAGAATGAAGG
[1] = system: FXR:RXRa (NR concentration 270 nM, RXRa partner concentration 90 nM)
Outline: (§1)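 Each nuclear receptor dimer, without ligand, was incubated for 1 h on custom Agilent 4×180K protein-binding microarrays. Binding was detected with antibodies against each partner (one per run), and scanned fluorescence was regression-normalized. The binding z-scores are referenced to random human genomic background probes.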

[2] = system: LXRa:RXRa (NR concentration 270 nM, RXRa partner concentration 90 nM)
Outline: as §1

[3] = system: LXRa homodimer (NR concentration 270 nM)
Outline: as §1

[4] = system: LXRb:RXRa (NR concentration 270 nM, RXRa partner concentration 90 nM)
Outline: as §1

[5] = system: LXRb homodimer (NR concentration 270 nM)
Outline: as §1

[6] = system: PPARa:RXRa (NR concentration 270 nM, RXRa partner concentration 90 nM)
Outline: as §1

[7] = system: PPARg:RXRa (NR concentration 180 nM, RXRa partner concentration 90 nM)
Outline: as §1

[8] = system: PPARg:RXRa 270nM:90nM, anti-RXR (NR concentration 270 nM, RXRa partner concentration 90 nM)
Outline: as §1

[9] = system: PPARg:RXRa 30nM:10nM, anti-RXR (NR concentration 30 nM, RXRa partner concentration 10 nM)
Outline: as §1

[10] = system: PPARg:RXRa 90nM:30nM, anti-RXR (NR concentration 90 nM, RXRa partner concentration 30 nM)
Outline: as §1

Sequence | PBM binding z-score [1] | PBM binding z-score [2] | PBM binding z-score [3] | PBM binding z-score [4] | PBM binding z-score [5] | PBM binding z-score [6] | PBM binding z-score [7] | PBM binding z-score [8] | PBM binding z-score [9] | PBM binding z-score [10]
TTACCAAGGTGATGGTCGTTGATCCCTCTGTAGA | 0.274 | 0.0639 | -0.222 | 0.219 | -0.598 | 0.442 | -0.08 | 0.334 | 0.217 | 0.0112
CCTTACGGGTCACTGACAGGTTATATCATTTGGA | 5.35 | 4.27 | 0.675 | 3.82 | -0.0554 | 5.14 | 4.29 | 4.13 | 1.54 | 2.98
TCTGCTAGGTCAACGATGGTCAGGTAATCTGCTA | 3.43 | 2.96 | 0.163 | 1.53 | -0.249 | 3.19 | 2.74 | 3.06 | 2.01 | 2.65
GCTCGGAGGACAAGGTCAGATCTTTGTCCGTAGA | 2.14 | 2.12 | -0.175 | 1.87 | -0.0535 | 2.68 | 0.835 | 1.44 | -0.124 | 0.769
ATCTCTAGGTAAAAGTTCAGTTAATCCCGAGGAT | 1.31 | 1.89 | 1.81 | 1.34 | 1.19 | 4.56 | 8.35 | 7.9 | 8.17 | 8.69
CCTACTGGGCCATAGGTCATTGATTCCAATGCTC | 1.76 | 2.08 | 1.23 | 2.39 | -0.227 | 5.16 | 9.89 | 8.77 | 8.56 | 10.3
CAGCCTAGGACAGGGCCAGTATAGGAGGAACGTT | -0.452 | -0.926 | -0.352 | -0.799 | -0.979 | -0.804 | 0.36 | -0.522 | -0.216 | -0.473
TCTTGTAGATCTGCAGGTTAAGAAAGCTGGCCAA | 0.0261 | 0.396 | -0.113 | 0.457 | -0.445 | 0.515 | -0.788 | 1.01 | 2.56 | 1.89
GCAGACAGGTGAAATGCAGGTAACTCAGGGTGGC | -0.157 | 0.0887 | -0.625 | -0.157 | -0.898 | 1.23 | 0.71 | 0.196 | -0.445 | 0.00263
TCATATAGGTAAAGGTCAAAGTCGAACGATATGA | 6.53 | 6.13 | 4.7 | 5.5 | 2.62 | 6.15 | 7.64 | 6.9 | 6.04 | 7.15
CCGAGTATGTTATGGGGCATTCAGGCAACGGTGA | 0.355 | -0.00818 | -0.0828 | 0.322 | -0.243 | 0.665 | 0.711 | 1.75 | 0.316 | 1.35
GCTATTAGTTGAAAGGGCACCCGAATGATTCTCG | 0.43 | 0.387 | 0.235 | 0.554 | -0.128 | 2.14 | 2.65 | 4.3 | 2.41 | 3.99
CCTTACGGGTCACTGACCGGTTATAGCATTTGGA | 5.3 | 5.49 | 1.84 | 4.04 | 0.194 | 5 | 3.68 | 4.28 | 1.31 | 2.95
CCGAGTAGGTGATGGGGCATTCAGGCAACGGTGA | -0.0189 | -0.218 | -0.529 | -0.326 | -1.01 | 1.72 | 3.51 | 4.41 | 2.46 | 4.61
ACTATTAGTTGCCTTAGGGCAACCGATACGACGC | 0.218 | 0.346 | 0.285 | 0.202 | 0.935 | 0.287 | 0.672 | 0.279 | 0.294 | 0.358
ACAATTAGTTGAGACGAGGGCAACCGATAGGTTG | 0.779 | 0.374 | 0.178 | 0.228 | -0.183 | 0.503 | 0.794 | 0.375 | 0.274 | 0.45
ACTAGTTGGTCAGCTGAGGTCACACATAATTCGG | 3.42 | 3.14 | 2.03 | 3.37 | 1.17 | 3.6 | 1.8 | 2.34 | 0.875 | 1.62
CAAACTAGGTCACCAGAAGGTCAAAGTCCGCATG | 6.14 | 6.04 | 4.65 | 5.24 | 1.41 | 6.22 | 9.74 | 7.94 | 6.18 | 7.98
TCTACTTGGTCAAAGGTCACACACTCGAAATGCG | 6.58 | 5.85 | 4.37 | 5.9 | 2.26 | 6.72 | 11.9 | 9.98 | 10.5 | 11
CATAAAGGGTCAGCTAGGCCAGAGTAGGGACGGC | 5.38 | 3.9 | 0.537 | 2.74 | 0.607 | 4.71 | 4.17 | 3.83 | 1.06 | 2.82
GCTTACGGGCCAAAGGTTATAGCATGAATAGAAT | 1.52 | 1.75 | -0.0531 | 2.24 | -0.287 | 4.59 | 8.48 | 7.11 | 6.58 | 7.83
TCGAGTAGGTTACCAATGGGACATTCAGCTTTCT | 0.203 | 1.04 | -0.603 | 0.366 | -0.806 | 0.841 | 0.563 | 1.2 | 1.11 | 1.08
ACTAGCAGTCCAAGTTTGGGTCACTCAAACAAAG | 0.21 | 0.226 | -0.0309 | 0.795 | -0.524 | 1.13 | -0.105 | 0.22 | -0.155 | -0.0965
GCAGACAGGTGAAACGCAGGTAACTGAGGGTGGC | -0.0768 | -0.241 | -0.455 | -0.345 | -0.944 | 0.632 | 0.492 | -0.236 | -0.698 | -0.467
ACAGACAGGTGATGAAGGTTACTCAGGCTATCAT | 0.29 | 0.278 | 0.0459 | 0.276 | -0.288 | 0.714 | 0.777 | 0.381 | 0.107 | 0.0691

Sequence | PBM binding z-score [1] | PBM binding z-score [2] | PBM binding z-score [3] | PBM binding z-score [4] | PBM binding z-score [5] | PBM binding z-score [6] | PBM binding z-score [7] | PBM binding z-score [8] | PBM binding z-score [9] | PBM binding z-score [10]
GATACAGGGTCAGCTAGACGCCAGAGTATGGAAA | 4.79 | 2.3 | -0.39 | 2.07 | -0.431 | 4.71 | 3.71 | 3.1 | 0.594 | 1.97
ATATGTAGGTTTTCGGGTCATTCAGTTTGCGCAT | 3.26 | 2.94 | 1.41 | 3.14 | 1.57 | 4.19 | 3.95 | 4.14 | 1.9 | 3.5
ATATATAGGTTAGCTGGGGTCATTCAGACTAGGC | 4.53 | 6.18 | 3.51 | 5.39 | 2.03 | 5.2 | 5.62 | 5.43 | 2.62 | 4.79
GCTGCTAGGTCAACTGATGGACAGCTAAAGCTCG | 3.98 | 2.38 | -0.308 | 1.66 | 0.0379 | 3.46 | 2.8 | 2.99 | 0.269 | 1.92
TCTTGTAGATCAATAGATGTTAAGAAAGTGCGCT | 0.0811 | 0.309 | 0.0852 | 0.0203 | -0.00365 | -0.0219 | 0.251 | 1.64 | 3.17 | 2.42
GATACAGGGTCAGCTAGAGGCCGGAGTATGGAAA | 4.48 | 2.56 | -0.44 | 2.17 | -0.594 | 4.57 | 3.61 | 3.41 | 0.716 | 2.13
ACTAGTTGGTCAGCTGAGGTCACTCACAATTCGG | 2.19 | 2.57 | 1.98 | 2.87 | 0.671 | 3.26 | 1.04 | 1.68 | 0.169 | 1.19
ACTATTAGTTGAGACGAGGGCAACGGATAGGTTG | 0.259 | 0.127 | -0.147 | 0.0625 | 0.209 | 0.0596 | 0.652 | -0.1 | -0.0194 | -0.207
GGAACGAGGGCAAAGTTGGTAGCATCTGTCGACG | 1.06 | 0.577 | -0.241 | 0.306 | -0.429 | 3.14 | 5 | 5.51 | 4.45 | 5.44
AGAATGAGGTTTAGATCAGGGAAACAGAATACAT | 0.0195 | -0.0666 | -0.0558 | -0.395 | -0.223 | -0.306 | 0.649 | 0.00462 | 0.223 | 0.354
CAAACTAGGTCAAAAGTCAAAGTCGAGCCAACCA | 4.73 | 3.95 | 0.814 | 2.97 | 0.644 | 6.39 | 11.9 | 9.92 | 9.77 | 11
CTCGAAAGGTCGGTTGAGGTGGGTATACGGATAA | 2.11 | 1.35 | 0.0862 | 1.31 | 0.332 | 2.36 | 0.284 | 0.726 | 0.0658 | 0.243
ATATGTAGGTTACATCCGGGTCATTCAAGCTATG | 2.46 | 4.38 | 1.74 | 3.45 | 0.746 | 4.7 | 6.29 | 5.22 | 2.73 | 4.53
GCAGATAGGTGAAACGCAGGTAACTCAGGGTGGC | -0.146 | 0.0468 | -0.529 | -0.0922 | -1.28 | 1.27 | 0.838 | 0.277 | -0.496 | 0.174
GCAGACAGGTGAAACGCAGATAACTCAGGGTGGC | -0.337 | -0.00809 | -0.429 | -0.285 | -0.813 | 0.654 | 1.04 | -0.0865 | -0.367 | -0.137
GCTAGTTGGTCATTAAAAGGTCACACACCGGTCG | 3.71 | 4.83 | 6.37 | 4.7 | 1.12 | 4.31 | 1.92 | 3.77 | 1.5 | 2.68
CCTTACGCGTCAAGGTTATAGCACGGGTGGTACG | 0.452 | 0.749 | 0.096 | 0.771 | 0.153 | 1.14 | 0.691 | -0.0885 | -0.308 | 0.0411
TCTTGTAGATCAGCAGGTTGAGAAAGCTGGCCAA | 0.242 | 0.0309 | -0.346 | -0.0211 | -0.546 | 0.457 | -0.781 | 1.1 | 2.58 | 1.75
TCCTGTAGATCAAGCAGGTTAAGAAAGCCTGAGT | 0.115 | 0.256 | -0.387 | 0.136 | -1.12 | 0.563 | -0.537 | 1.19 | 2.38 | 1.42
TTAACAAGGTGAAGGTCGTTGATCCCTCTGTAGA | 2.23 | 1.78 | -0.258 | 1.35 | -0.562 | 2.91 | 2.42 | 3.09 | 1.5 | 2.65
ACAGACAGGTGAGTGAGGGTAACTCAGCTGGACG | 0.174 | 0.269 | -0.243 | -0.0988 | -0.478 | 0.503 | 0.629 | 0.0987 | -0.248 | -0.159
ATCTCTAGGTAAAAGTTCATTGAATCCCGAGGAT | 2.13 | 3.38 | 4.04 | 2.13 | 1.06 | 4.7 | 8.45 | 7.53 | 7.5 | 8.69
TCTCGGAGGACACGAAGGTGAGAGCTTTCCAGAG | -0.0901 | -0.338 | -0.832 | -0.756 | -1.18 | -0.0332 | 0.00837 | 0.718 | 1.9 | 0.958
CGAACTAGGTCAGAAAAGGACAGTGAAGGATGAT | 1.84 | 0.723 | -0.125 | 0.338 | -0.514 | 2.87 | 4.64 | 4.06 | 1.43 | 3

Reference: the supplement of paper PMC6555819
